The source of these data is PubChem BioAssay AID1851 (National Center for Advancing Translational Sciences (NCATS), 2009).

Structures are written as SMILES. In all, about 16,000 compounds went through this assay and about 5,800 (36%) were called active. Inconclusive results (about 23%) are left out. Calls follow the shape of the dose curve; as a rule, active = well fitted curve in the direction sought with a large enough effect; inconclusive = small, poorly fitted or top-dose-only effect, or effect the other way; inactive = no such curve, though single readings can be large or run the other way. Some of the results follow.
% is scaled to controls: 0 for no effect and ±100 for the full control effect.

Cytochrome P450 2C19 (Homo sapiens), sequence (P33261 whole entry, looked up): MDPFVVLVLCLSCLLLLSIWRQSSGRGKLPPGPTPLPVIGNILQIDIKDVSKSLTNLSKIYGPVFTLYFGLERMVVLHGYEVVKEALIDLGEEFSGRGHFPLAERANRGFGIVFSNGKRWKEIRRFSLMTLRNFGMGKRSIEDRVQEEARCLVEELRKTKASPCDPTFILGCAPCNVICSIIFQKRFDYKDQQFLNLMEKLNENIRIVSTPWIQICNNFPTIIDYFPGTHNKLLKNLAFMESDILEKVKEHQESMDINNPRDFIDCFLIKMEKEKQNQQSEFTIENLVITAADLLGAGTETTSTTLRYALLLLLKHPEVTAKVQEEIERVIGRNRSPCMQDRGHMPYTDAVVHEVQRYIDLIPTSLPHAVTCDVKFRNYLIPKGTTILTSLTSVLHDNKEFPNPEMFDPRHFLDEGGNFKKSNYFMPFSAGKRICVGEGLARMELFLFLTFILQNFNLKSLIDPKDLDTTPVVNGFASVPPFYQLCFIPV

This test concerns the target Cytochrome P450 2C19 (Homo sapiens) (UniProt P33261). Description: Cytochrome panel assay with activity outcomes. To be noted: recombinant CYP, pro-luciferin dealkylation, luminescence, p450-cyp2c19; series mostly up to 57.1 µM; activity, negative = inhibition: at the top concentration.
Turning to `O=C(Nc1c[nH]c(=O)[nH]c1=O)Oc1ccccc1`, the activity, negative = inhibition is -12.9% [at 11.4 µM] (inactive).

On to `CCOC(=O)N1CCN(C(=O)C(C)SCc2ccccc2)CC1` (stereo not given), for which the “activity, negative = inhibition” value was -27.1% (inactive).

For `Cc1sc(NC(=O)/C=C/c2ccc(C(C)C)cc2)c(C#N)c1C`, the “activity, negative = inhibition” value is -24.8% (inactive).

Regarding `CCOC(=O)C1CCCN(C(=O)/C=C/c2cccc([N+](=O)[O-])c2)C1` (stereo not given), the half-maximal activity concentration (AC50) is 14.1 µM (active).

Regarding `CCOC(=O)C1CCCN(C(=O)CSCc2ccccc2)C1` (stereo not given), the half-maximal activity concentration (AC50) is 11.2 µM (active).

On to `Cc1cccc(NC(=O)CC2Nc3cccc4cccc(c34)NC2=O)c1` (stereo not given), for which the AC50 was 2.24 µM (active).

Consider `CN1CCN(c2ncc3nc(-c4ccc(Cl)cc4)c(=O)n(Cc4cccs4)c3n2)CC1`, for which the “activity, negative = inhibition” value was -10.7% (inactive).

On to `CCNc1nnc(-c2ccncc2)s1`, for which the AC50 is 5.01 µM (active).

As to `CC1=C(C(=O)OCc2ccccc2)C(c2ccc([N+](=O)[O-])cc2)NC(=O)N1CCCCCC(=O)O` (stereo not given), the “activity, negative = inhibition” value is -36% (inactive).

`O=C(O)CCC(O)=C1S(=O)(=O)OCCOS1(=O)=O`: the “activity, negative = inhibition” value is 3.76% [at 11.4 µM] (inactive).

Turning to `CN(Cc1ccco1)c1ncnc2ccc(-c3ccccc3C(F)(F)F)cc12`, the AC50 was 3.16 µM (active).

Take `Nc1ncc(-c2ccccc2)n1CC1CCCO1` (stereo not given): the AC50 is 5.62 µM (active).

Take `O=C(Nc1nc(-c2ccccc2)cs1)c1ccc(Br)o1`: the AC50 was 14.1 µM (active).

`O=C1NC(=O)[C@@](Cc2ccccc2)(c2cccnc2)N1`: the activity, negative = inhibition was 27.6% [at 11.4 µM] (inactive).

As for `COc1ccc(CCN(C(=O)C(F)(F)F)C(C(=O)NC2CCCC2)c2cccs2)cc1` (stereo not given), the AC50 is 2 µM (active).

`O=C1C2C3C=CC(C2C(=O)N1CN1CCOCC1)C1C2C(=O)N(CN4CCOCC4)C(=O)C2C31` (stereo not given): the “activity, negative = inhibition” value was 22.1% [at 11.4 µM] (inactive).

Consider `COc1ccc2[nH]cc(CCNc3cc(-c4cccnc4)ncn3)c2c1`, for which the AC50 was 25.1 µM (active).

Take `CSc1nc2ccccc2cc1/C=C(\C#N)c1cccc(C)c1`: the AC50 was 3.55 µM (active).

As for `CCSc1nnc(NC(=O)CSc2nc3c(cc2C#N)CCCC3)s1`, the AC50 is 2.82 µM (active).

As to `CN(C)CC(O)COc1ccc(C(C)(C)c2ccc(OCC(O)CN(C)C)cc2)cc1` (stereo not given), the “activity, negative = inhibition” value is -6.76% (inactive).

For `Cc1ccc(NCC(=O)N/N=C/c2ccc(OC(=O)c3ccco3)cc2)cc1`, the half-maximal activity concentration (AC50) was 2.51 µM (active).

On to `O=S(=O)(O)c1ccc2c(N=Nc3cccc4ccccc34)c(O)c(S(=O)(=O)O)cc2c1`, for which the activity, negative = inhibition is 13.7% [at 11.4 µM] (inactive).

As for `CC(=O)OC[C@@H]1O[C@@H](O/N=C2/C[C@@H](O)[C@@H](O)[C@@H]3[C@@H]4C(=O)N(C[C@@H]5CCCO5)C(=O)[C@H]4CC[C@@H]23)[C@H](OC(C)=O)[C@H](OC(C)=O)[C@@H]1OC(C)=O`, the “activity, negative = inhibition” value was 3.68% [at 11.4 µM] (inactive).

Turning to `COC(=O)c1ccc(CSc2nc3cc(Cl)ccc3s2)o1`, the AC50 is 3.16 µM (active).

As to `CS(=O)(=O)N1CCC2(CC1)CN(C(c1ccccc1)c1ccccc1)C2`, the “activity, negative = inhibition” value was 6.14% (inactive).

On to `CCc1nc(SCC(=O)NNC(=O)C2CCCCC2)c2ccccc2n1`, for which the “activity, negative = inhibition” value was 4.97% (inactive).

`CCC[C@H](Sc1nc(N)nc2nc[nH]c12)C(=O)O`: the activity, negative = inhibition was 25% [at 11.4 µM] (inactive).

As to `N#CCCn1c(=O)c(CCc2ccccc2)nc2cnc(Oc3ccccc3)nc21`, the AC50 was 31.6 µM (active).

As to `CCC(=O)OCC(=O)[C@@]1(OC(=O)CC)[C@H](C)C[C@@H]2[C@H]3CCC4=CC(=O)C=C[C@]4(C)[C@]3(Cl)[C@@H](O)C[C@@]21C`, the AC50 result was “inactive”.

In the case of `CCOC(=O)C(CC)(CC)C(=O)/C=C/c1ccc(Br)cc1`, the AC50 is 2.82 µM (active).

Turning to `COc1cc(NC(=O)Cc2c(C(=O)O)[nH]c3ccccc23)cc(OC)c1OC`, the “activity, negative = inhibition” value was 5.48% (inactive).

As for `CC(=O)C[C@H](O)[C@@H](NC(=O)OC(C)(C)C)C(C)C`, the “activity, negative = inhibition” value was -9.61% [at 11.4 µM] (inactive).

Consider `CC(=O)c1cccc(NC(=O)CCC2CCCC2)c1`, for which the AC50 was 3.55 µM (active).

For the molecule `C[C@@H](/C=C\c1cccc(Oc2ccc(F)cc2)c1)N(O)C(N)=O`, the AC50 was 3.98 µM (active).

As for `Clc1ccc(CSCCc2ccncc2)cc1Cl`, the AC50 is 0.1 µM (active).

Consider `CCCc1cc(=O)oc2cc(OCc3cc(OC)c(OC)c(OC)c3)c(Cl)cc12`, for which the “activity, negative = inhibition” value is 4.84% (inactive).

Turning to `CC1CCN(CC[C@H]2CCCN2S(=O)(=O)c2cccc(O)c2)CC1`, the “activity, negative = inhibition” value was -20.6% (inactive).

Regarding `Cc1nc2cnc(Nc3ccccc3)nc2n(CCc2ccccc2)c1=O`, the “activity, negative = inhibition” value was -11.4% (inactive).

Regarding `COC(=O)N1CCC2(CCCN(Cc3nccs3)C2)CC1`, the AC50 is 20 µM (active).

For `COC(Cc1nnc(SC)n1-c1ccccc1)OC`, the “activity, negative = inhibition” value is -17% (inactive).

On to `COc1ccc(C(=O)NNC(=O)CSc2nnc(COc3ccc4ccccc4c3)n2C)cc1`, for which the “activity, negative = inhibition” value is -23.2% (inactive).

On to `Cc1[nH]c(N)nc(=S)c1CCCNc1ccccc1`, for which the AC50 is 2 µM (active).

`O=C(Oc1ccccc1)N1CCC2(CCCN(c3ccc(-c4ccccc4)cc3)C2)CC1`: the “activity, negative = inhibition” value is 3% (inactive).

On to `CN(C)C(=O)c1ccc(-c2cncnc2Nc2ccccc2)cc1`, for which the “activity, negative = inhibition” value is -27.6% (inactive).

Turning to `O=C(CSCc1ccccc1)Nc1ccc(S(=O)(=O)N2CCOCC2)cc1`, the AC50 was 17.8 µM (active).

On to `Cc1ccc(S(=O)(=O)/N=C(/Nc2c(C)n(C)n(-c3ccccc3)c2=O)c2ccc(Cl)cc2)cc1`, for which the “activity, negative = inhibition” value was -27.9% (inactive).

Regarding `CC1=C(\C=C/C(C)=C/C=C\C(C)=C\C(=O)O)C(C)(C)CCC1`, the half-maximal activity concentration (AC50) was 5.01 µM (active).

As to `COc1ccc(CNc2ncncc2-c2ccccc2OC)c(OC)c1`, the AC50 was 2 µM (active).

For `O=C(O)c1ccccc1OP(=O)(O)O`, the “activity, negative = inhibition” value is 12.1% [at 25.6 µM] (inactive).

With `COc1cccc(Cn2c(=O)c(-c3ccccc3)nc3cnc(N(C)C)nc32)c1`, the “activity, negative = inhibition” value is -36% (inactive).

Broadly, the AC50 is the midpoint of the concentration-response curve, whichever way the signal moves.
